Results as given in the supplement of paper PMC7724964.

Assays:
Assay in all cases: phage ELISA signal ratio (GST-PRM binding over GST background); higher = stronger binding of peptide-phage to the PRM
[1] = biological target: T1, CLTC 1-363 Clathrin_propel+Clathrin-link (domain begin residue: 1, domain end residue: 363), Q00610
T1 chain: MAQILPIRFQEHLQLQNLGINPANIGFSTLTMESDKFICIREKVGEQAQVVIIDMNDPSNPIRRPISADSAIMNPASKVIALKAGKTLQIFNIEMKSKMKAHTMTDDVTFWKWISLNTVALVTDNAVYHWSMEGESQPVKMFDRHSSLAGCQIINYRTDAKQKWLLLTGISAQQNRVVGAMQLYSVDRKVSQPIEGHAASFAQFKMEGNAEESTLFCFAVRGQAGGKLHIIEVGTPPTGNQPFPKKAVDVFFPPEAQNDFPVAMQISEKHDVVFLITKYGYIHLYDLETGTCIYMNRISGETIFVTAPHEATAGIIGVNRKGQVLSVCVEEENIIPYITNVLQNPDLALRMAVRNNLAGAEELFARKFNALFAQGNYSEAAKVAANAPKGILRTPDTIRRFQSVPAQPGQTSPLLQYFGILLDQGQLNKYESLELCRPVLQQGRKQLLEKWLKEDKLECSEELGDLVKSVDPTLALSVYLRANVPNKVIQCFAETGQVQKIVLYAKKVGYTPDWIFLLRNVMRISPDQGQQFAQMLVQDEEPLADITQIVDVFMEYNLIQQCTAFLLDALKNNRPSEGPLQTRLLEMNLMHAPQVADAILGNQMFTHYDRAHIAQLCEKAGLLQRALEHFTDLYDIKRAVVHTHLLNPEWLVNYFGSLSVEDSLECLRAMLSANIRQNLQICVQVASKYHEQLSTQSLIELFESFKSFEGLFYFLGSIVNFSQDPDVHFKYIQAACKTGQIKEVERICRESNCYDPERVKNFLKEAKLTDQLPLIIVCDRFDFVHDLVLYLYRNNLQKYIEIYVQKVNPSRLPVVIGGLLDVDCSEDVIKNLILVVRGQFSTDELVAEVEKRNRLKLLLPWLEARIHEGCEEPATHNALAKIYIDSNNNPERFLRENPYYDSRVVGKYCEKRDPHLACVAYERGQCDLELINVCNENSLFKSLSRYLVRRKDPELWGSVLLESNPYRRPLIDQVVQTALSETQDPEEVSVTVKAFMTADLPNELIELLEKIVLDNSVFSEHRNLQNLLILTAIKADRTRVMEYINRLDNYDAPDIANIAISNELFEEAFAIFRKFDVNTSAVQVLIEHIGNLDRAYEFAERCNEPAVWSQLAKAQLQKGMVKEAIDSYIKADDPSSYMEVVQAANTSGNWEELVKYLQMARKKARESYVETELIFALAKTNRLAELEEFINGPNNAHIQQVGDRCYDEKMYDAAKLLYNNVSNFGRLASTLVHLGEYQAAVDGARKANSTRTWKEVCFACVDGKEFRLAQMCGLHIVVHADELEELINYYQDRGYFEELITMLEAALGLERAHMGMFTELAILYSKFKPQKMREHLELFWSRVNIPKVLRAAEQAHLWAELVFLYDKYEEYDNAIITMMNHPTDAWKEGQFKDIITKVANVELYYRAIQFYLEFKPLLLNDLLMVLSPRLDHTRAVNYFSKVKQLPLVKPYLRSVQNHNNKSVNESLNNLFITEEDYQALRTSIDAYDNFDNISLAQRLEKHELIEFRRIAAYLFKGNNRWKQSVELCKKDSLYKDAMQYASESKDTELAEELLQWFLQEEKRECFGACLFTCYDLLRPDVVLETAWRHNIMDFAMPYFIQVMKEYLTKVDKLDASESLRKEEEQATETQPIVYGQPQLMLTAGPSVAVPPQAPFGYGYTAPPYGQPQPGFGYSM
Description: (§1)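 Phage-displayed random hexadecapeptides (Cys-free, flanked by invariant Gly linkers, fused to the M13 P8 major coat protein) were selected over 5 rounds against GST-fused human PRM domains. Individual clones from rounds 4-5 were tested by phage ELISA, and positive clones binding the target but not GST were sequenced. Values are the ELISA signal ratio of target over background (GST); the background signal is given separately.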

[2] = biological target: T2, CD2BP2 256-341 GYF (domain begin residue: 256, domain end residue: 341), O95400
T2 chain: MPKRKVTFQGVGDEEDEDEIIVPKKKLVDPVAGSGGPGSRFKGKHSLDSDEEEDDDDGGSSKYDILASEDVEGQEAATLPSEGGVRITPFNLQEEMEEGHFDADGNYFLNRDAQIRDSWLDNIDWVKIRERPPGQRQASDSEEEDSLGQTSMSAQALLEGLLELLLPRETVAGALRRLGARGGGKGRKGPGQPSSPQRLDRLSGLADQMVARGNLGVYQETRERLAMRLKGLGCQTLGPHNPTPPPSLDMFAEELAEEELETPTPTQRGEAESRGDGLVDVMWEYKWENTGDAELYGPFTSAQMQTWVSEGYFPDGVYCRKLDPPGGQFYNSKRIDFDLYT
Description: as §1

[3] = biological target: CKS1B 1-79 CKS (domain begin residue: 1, domain end residue: 79), P61024
Description: as §1

[4] = biological target: DEPDC6 20-129 DEP (domain begin residue: 20, domain end residue: 129)
Description: as §1

[5] = biological target: DCTN1 26-97 CAP_GLY (domain begin residue: 26, domain end residue: 97), Q14203
Description: as §1

[6] = biological target: CBX3 109-173 Chromo_shadow (domain begin residue: 109, domain end residue: 173), Q13185
Description: as §1

[7] = biological target: T3, GIGYF2 507-602 GYF (domain begin residue: 507, domain end residue: 602), Q6Y7W6
T3 chain: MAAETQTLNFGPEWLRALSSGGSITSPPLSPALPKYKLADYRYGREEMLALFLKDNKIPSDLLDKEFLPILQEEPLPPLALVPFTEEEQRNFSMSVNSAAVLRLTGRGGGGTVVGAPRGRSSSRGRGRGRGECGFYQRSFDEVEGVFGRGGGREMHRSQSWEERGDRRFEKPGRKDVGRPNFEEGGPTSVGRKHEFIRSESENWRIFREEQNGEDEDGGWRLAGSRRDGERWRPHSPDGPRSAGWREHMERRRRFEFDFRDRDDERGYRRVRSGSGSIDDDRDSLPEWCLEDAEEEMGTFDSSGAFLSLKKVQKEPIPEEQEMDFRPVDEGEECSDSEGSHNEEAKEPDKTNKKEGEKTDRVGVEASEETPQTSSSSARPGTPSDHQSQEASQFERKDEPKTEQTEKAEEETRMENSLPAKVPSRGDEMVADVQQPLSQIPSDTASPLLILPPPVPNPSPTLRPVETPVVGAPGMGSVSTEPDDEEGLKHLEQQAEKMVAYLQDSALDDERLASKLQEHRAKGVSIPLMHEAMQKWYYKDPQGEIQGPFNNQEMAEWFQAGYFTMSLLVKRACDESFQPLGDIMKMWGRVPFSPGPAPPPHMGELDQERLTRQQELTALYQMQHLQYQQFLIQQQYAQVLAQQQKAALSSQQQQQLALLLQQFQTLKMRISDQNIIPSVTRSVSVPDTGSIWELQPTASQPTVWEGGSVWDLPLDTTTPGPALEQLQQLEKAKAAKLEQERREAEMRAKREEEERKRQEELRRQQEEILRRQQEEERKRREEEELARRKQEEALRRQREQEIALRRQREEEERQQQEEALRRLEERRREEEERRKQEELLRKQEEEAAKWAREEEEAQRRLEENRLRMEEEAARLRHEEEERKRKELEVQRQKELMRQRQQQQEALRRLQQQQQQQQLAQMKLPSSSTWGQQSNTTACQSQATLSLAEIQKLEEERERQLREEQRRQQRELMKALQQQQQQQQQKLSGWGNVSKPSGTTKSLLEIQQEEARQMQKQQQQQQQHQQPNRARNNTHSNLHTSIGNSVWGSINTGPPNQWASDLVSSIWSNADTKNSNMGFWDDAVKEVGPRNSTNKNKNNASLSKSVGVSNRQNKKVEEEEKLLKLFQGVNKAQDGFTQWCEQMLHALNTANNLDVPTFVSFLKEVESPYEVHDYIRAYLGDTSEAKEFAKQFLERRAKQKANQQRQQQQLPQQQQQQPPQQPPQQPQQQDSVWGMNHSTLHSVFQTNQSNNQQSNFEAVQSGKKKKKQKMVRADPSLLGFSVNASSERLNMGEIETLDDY
Description: as §1

[8] = biological target: DEPDC1B 7-110 DEP (domain begin residue: 7, domain end residue: 110), Q8WUY9
Description: as §1

CBX3 109-173 Chromo_shadow (domain begin residue: 109, domain end residue: 173), Q13185, sequence (Q13185 whole entry): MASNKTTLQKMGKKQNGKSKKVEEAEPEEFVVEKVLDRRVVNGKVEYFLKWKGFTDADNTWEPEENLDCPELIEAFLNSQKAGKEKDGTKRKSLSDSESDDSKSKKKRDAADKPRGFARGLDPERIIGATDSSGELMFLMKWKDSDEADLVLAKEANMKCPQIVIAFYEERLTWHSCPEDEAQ
DCTN1 26-97 CAP_GLY (domain begin residue: 26, domain end residue: 97), Q14203, sequence (Q14203 whole entry): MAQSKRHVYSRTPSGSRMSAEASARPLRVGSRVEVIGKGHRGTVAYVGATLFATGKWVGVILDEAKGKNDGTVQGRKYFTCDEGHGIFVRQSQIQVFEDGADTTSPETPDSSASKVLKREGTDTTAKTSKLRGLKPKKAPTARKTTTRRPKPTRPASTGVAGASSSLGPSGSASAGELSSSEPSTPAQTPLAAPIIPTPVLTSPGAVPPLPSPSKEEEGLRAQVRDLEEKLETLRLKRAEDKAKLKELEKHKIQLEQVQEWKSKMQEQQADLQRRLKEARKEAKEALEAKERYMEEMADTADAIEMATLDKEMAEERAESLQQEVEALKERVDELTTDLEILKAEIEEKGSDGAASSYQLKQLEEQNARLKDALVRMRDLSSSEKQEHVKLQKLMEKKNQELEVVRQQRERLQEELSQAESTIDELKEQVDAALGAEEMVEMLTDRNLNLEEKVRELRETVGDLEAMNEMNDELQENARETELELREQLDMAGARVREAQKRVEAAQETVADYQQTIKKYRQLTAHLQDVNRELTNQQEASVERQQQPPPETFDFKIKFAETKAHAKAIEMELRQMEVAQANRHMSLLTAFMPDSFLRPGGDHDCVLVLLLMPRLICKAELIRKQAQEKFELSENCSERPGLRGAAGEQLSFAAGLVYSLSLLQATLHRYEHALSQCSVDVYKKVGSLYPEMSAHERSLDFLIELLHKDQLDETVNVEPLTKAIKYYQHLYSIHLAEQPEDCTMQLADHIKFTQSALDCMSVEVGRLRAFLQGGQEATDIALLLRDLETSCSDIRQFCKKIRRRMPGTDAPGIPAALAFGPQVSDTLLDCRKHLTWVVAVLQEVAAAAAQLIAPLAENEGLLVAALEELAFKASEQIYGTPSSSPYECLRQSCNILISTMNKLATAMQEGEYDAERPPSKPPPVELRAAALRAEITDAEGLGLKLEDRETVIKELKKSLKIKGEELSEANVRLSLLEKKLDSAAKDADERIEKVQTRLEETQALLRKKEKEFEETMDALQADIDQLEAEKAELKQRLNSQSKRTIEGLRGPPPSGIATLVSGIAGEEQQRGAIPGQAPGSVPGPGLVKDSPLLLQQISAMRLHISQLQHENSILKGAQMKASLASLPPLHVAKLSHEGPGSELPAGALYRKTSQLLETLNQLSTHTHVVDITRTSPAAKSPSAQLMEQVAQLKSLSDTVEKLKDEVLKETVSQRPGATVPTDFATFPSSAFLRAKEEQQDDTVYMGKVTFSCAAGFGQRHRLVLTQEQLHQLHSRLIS
CKS1B 1-79 CKS (domain begin residue: 1, domain end residue: 79), P61024, sequence (P61024 whole entry): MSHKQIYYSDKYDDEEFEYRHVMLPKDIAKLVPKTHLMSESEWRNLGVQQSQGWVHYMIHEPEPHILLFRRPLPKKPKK
DEPDC1B 7-110 DEP (domain begin residue: 7, domain end residue: 110), Q8WUY9, sequence (Q8WUY9 whole entry): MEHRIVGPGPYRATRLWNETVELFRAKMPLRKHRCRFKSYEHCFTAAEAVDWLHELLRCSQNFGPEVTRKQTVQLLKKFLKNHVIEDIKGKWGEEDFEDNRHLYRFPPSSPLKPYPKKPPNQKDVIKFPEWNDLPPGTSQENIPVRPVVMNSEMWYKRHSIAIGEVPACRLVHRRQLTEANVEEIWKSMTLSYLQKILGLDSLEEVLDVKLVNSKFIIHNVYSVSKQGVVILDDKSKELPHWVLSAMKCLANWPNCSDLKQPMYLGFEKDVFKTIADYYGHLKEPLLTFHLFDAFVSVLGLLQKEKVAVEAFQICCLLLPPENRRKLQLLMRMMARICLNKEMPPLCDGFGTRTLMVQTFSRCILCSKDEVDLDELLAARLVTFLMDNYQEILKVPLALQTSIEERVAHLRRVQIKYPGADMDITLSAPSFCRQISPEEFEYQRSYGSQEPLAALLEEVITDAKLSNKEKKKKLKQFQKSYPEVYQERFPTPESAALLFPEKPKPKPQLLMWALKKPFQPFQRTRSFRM

B1: unnamed (peptide)
chain: SPFVYDIVDLGFPSIM
With B1 the “phage ELISA signal ratio” value [1] was 22.5.

B2: unnamed (peptide)
chain: DQQQWDDMDWLATWML
In the case of B2, the “phage ELISA signal ratio” value [1] is reported as 32.5.

B3: unnamed (peptide)
chain: QEFMSISYPPGMPQDP
With B3 the “phage ELISA signal ratio” value [2] was 14.4.

B4: unnamed (peptide)
chain: MTWTATWYASDPYMEV
B4 was tested, and the “phage ELISA signal ratio” value [3] was 28.8.

B5: unnamed (peptide)
chain: DFQGIMDSYRAMEINT
B5 was tested, and the “phage ELISA signal ratio” value [4] was 20.1.

B6: unnamed (peptide)
chain: MEWTWEQWDLGADYVK
In the case of B6, the “phage ELISA signal ratio” value [5] is reported as 21.2.

B7: unnamed (peptide)
chain: YPYPPGWDSNYAQRVE
B7 was tested, and the “phage ELISA signal ratio” value [2] was 19.2.

B8: unnamed (peptide)
chain: HWIDSWEGFRARVIPS
For B8, the “phage ELISA signal ratio” value [6] was 12.6.

B9: unnamed (peptide)
chain: DDGWMMDWWHQAQLQM
In the case of B9, the “phage ELISA signal ratio” value [4] is reported as 6.22.

B10: unnamed (peptide)
chain: PPPGYSKWTWSVQERV
With B10 the “phage ELISA signal ratio” value [2] was 14.2.

B11: unnamed (peptide)
chain: WELQWDAIWGFPDELA
With B11 the “phage ELISA signal ratio” value [1] was 30.6.

B12: unnamed (peptide)
chain: DWAQVLWQDAHDWPVY
With B12 the “phage ELISA signal ratio” value [1] was 23.9.

B13: unnamed (peptide)
chain: MYEFLIEPEDDWWWWN
With B13 the “phage ELISA signal ratio” value [1] was 26.5.

B14: unnamed (peptide)
chain: GPLAWFLEDPYSSRVG
B14 was tested, and the “phage ELISA signal ratio” value [3] was 11.1.

B15: unnamed (peptide)
chain: WPNLEWMWDDEDMQFH
In the case of B15, the “phage ELISA signal ratio” value [1] is reported as 15.5.

B16: unnamed (peptide)
chain: HDVWASSWNWDDFRLN
With B16 the “phage ELISA signal ratio” value [6] was 12.7.

B17: unnamed (peptide)
chain: LAGFHPWFSEMLAEYH
In the case of B17, the “phage ELISA signal ratio” value [4] is reported as 8.33.

B18: unnamed (peptide)
chain: VSYPLVDLSDWHMWTN
With B18 the “phage ELISA signal ratio” value [1] was 20.8.

B19: unnamed (peptide)
chain: FKEWTWSPVEWGQAES
B19 was tested, and the “phage ELISA signal ratio” value [5] was 6.09.

B20: unnamed (peptide)
chain: WQATDYPQQPPPGWKE
In the case of B20, the “phage ELISA signal ratio” value [2] is reported as 18.9.

B21: unnamed (peptide)
chain: HEFTPPWTWDWDIPHI
For B21, the “phage ELISA signal ratio” value [5] was 7.35.

B22: unnamed (peptide)
chain: MSDPPTLEHWEYMSWE
B22 was tested, and the “phage ELISA signal ratio” value [5] was 12.

B23: unnamed (peptide)
chain: RDEAHMEWHFPSIWLT
With B23 the “phage ELISA signal ratio” value [6] was 16.2.

B24: unnamed (peptide)
chain: EPPGWEVRQPGMVQVQ
In the case of B24, the “phage ELISA signal ratio” value [2] is reported as 16.9 and the “phage ELISA signal ratio” value [7] is reported as 17.5.

B25: unnamed (peptide)
chain: DLPYEWSHFWDSIEHH
B25 was tested, and the “phage ELISA signal ratio” value [8] was 4.2.

B26: unnamed (peptide)
chain: DLMWWPETELHQGSWS
For B26, the “phage ELISA signal ratio” value [1] was 17.3.

B27: unnamed (peptide)
chain: HGMDYLNREFPWDWWT
For B27, the “phage ELISA signal ratio” value [5] was 16.6.

B28: unnamed (peptide)
chain: TIPPGYFKWVGEVRDE
With B28 the “phage ELISA signal ratio” value [2] was 16.3.
